Results reported in the supplement of paper PMC11732987, “Enantioselective OTUD7B fragment discovery through chemoproteomics screening and high-throughput optimisation” (Communications Chemistry, 2025).

Tests used:
Test in all cases: log2 ratio of Biotin-Ahx-Ub-VS probe labelling (fragment/DMSO); higher = less target engagement (more negative = stronger competition), active = hit call of the paper (q ≤ 0.05, log2 ratio ≤ -1)
Details in all cases: compound concentration: 200 uM; treatment time: 3 h
OTUD6B = biological target: T1, OTUD6B (UniProt Q8N6M0)
T1 sequence (whole entry): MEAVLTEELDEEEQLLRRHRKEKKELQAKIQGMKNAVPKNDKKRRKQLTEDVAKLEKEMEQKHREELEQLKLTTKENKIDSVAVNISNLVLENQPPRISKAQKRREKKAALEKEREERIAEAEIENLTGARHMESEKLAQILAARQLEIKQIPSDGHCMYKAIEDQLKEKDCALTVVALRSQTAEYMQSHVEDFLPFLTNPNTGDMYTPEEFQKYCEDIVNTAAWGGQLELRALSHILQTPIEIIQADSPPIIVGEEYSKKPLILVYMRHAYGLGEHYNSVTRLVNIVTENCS
Outline: (§1)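 HEK293T lysate (495 µg per sample, in Tris/CHAPS/IGEPAL buffer with protease inhibitors) was treated in triplicate with fragment at 200 µM or with DMSO for 3 h. It was then treated with Biotin-Ahx-Ub-VS (0.5 µM final) for 1 h. Labelled DUBs were NeutrAvidin-enriched, digested with LysC and trypsin, and run by diaPASEF LC-MS/MS. Spectronaut label-free quantities were global-median-normalised. Values are average log2 ratios fragment/DMSO by unpaired t-test, using proteins with ≥2 unique peptides.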

OTUD7B = biological target: T2, OTUD7B (UniProt Q6GQQ9)
T2 sequence (whole entry): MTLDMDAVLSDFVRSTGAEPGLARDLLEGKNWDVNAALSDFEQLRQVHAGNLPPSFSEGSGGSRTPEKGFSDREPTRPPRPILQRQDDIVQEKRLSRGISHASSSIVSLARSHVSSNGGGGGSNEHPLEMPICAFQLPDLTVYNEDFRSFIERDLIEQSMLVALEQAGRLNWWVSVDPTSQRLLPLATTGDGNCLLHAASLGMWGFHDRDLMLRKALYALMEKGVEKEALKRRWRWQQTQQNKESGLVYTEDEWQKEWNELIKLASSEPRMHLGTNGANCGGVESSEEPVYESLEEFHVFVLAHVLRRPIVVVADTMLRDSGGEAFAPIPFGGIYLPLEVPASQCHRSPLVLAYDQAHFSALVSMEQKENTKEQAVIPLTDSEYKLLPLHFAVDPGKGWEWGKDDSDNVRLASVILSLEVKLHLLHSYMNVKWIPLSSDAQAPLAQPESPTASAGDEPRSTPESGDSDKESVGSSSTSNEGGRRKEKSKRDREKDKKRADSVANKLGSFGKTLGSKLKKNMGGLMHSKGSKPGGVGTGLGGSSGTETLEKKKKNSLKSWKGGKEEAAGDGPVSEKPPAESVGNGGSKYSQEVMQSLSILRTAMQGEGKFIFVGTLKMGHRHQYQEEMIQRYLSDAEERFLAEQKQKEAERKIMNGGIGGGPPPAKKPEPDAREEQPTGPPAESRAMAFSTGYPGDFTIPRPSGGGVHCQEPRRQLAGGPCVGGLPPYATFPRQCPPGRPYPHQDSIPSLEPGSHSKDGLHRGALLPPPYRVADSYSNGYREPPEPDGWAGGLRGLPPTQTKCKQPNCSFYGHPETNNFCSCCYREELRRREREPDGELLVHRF
Outline: as §1

PRPF8 = PRPF8 (UniProt Q6P2Q9)
Outline: as §1

PSMD7 = biological target: T3, PSMD7 (UniProt P51665)
T3 sequence (whole entry): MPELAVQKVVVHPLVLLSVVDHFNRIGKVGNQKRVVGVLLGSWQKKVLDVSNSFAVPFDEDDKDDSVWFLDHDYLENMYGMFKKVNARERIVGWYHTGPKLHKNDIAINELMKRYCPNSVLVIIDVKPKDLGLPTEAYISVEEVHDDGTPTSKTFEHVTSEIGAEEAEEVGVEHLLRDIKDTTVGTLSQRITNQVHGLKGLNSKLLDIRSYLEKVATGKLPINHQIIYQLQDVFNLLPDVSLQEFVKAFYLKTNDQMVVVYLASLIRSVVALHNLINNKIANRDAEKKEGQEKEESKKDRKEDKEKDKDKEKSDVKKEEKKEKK
Outline: as §1

UCHL1 = UCHL1 (UniProt P09936)
Outline: as §1

UCHL3 = biological target: T4, UCHL3 (UniProt P15374)
T4 sequence (whole entry): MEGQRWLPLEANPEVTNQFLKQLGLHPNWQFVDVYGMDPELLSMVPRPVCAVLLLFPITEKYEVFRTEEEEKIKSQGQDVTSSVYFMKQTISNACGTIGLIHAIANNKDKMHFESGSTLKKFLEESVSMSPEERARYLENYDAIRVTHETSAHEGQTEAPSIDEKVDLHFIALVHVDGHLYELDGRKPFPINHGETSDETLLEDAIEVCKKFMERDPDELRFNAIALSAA
Outline: as §1

UCHL5 = biological target: T5, UCHL5 (UniProt Q9Y5K5)
T5 sequence (whole entry): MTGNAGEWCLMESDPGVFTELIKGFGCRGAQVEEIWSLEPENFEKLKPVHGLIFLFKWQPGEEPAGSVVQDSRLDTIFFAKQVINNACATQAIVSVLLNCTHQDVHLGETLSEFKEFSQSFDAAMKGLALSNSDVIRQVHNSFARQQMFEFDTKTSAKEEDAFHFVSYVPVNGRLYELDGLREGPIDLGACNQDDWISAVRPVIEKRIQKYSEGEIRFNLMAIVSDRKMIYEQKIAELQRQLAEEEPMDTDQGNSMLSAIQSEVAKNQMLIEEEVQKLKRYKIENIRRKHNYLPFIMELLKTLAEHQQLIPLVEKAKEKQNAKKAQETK
Outline: as §1

USP10 = USP10 (UniProt Q14694)
Outline: as §1

USP15 = biological target: T6, USP15 (UniProt Q9Y4E8)
T6 sequence (whole entry): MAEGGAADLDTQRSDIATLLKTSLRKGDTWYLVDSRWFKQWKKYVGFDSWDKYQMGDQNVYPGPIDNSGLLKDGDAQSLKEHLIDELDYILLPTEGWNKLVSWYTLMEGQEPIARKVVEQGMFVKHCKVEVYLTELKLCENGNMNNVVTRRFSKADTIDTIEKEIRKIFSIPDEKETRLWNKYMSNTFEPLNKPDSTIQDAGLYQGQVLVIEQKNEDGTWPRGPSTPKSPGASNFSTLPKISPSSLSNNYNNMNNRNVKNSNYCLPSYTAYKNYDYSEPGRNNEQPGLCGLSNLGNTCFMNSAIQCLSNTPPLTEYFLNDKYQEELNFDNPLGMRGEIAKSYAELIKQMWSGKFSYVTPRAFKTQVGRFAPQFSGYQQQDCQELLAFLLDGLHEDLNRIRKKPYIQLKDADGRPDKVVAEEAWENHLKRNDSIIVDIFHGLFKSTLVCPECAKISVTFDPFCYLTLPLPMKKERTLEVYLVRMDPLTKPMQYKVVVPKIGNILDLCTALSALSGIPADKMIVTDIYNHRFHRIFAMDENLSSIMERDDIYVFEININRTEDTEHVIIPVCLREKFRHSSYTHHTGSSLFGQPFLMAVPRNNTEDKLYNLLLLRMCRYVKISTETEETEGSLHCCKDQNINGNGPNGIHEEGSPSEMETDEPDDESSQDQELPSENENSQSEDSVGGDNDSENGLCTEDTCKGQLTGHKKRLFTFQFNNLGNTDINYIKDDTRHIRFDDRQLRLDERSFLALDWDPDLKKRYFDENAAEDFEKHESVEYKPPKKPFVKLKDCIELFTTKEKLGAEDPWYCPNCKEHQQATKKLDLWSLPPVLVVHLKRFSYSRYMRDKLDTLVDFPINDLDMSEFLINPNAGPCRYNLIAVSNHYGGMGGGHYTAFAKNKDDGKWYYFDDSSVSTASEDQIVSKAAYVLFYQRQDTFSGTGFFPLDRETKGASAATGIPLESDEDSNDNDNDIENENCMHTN
Outline: as §1

USP16 = USP16 (UniProt Q9Y5T5)
Outline: as §1

Measured: log2 ratio of Biotin-Ahx-Ub-VS probe labelling

UCHL1, sequence (P09936 whole entry, looked up): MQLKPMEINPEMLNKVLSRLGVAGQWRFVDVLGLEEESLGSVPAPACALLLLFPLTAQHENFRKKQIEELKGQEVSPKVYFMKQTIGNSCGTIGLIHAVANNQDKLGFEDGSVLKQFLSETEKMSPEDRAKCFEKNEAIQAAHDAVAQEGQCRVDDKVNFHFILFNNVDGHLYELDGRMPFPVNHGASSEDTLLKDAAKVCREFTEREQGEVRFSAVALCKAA
USP10, sequence (Q14694 whole entry): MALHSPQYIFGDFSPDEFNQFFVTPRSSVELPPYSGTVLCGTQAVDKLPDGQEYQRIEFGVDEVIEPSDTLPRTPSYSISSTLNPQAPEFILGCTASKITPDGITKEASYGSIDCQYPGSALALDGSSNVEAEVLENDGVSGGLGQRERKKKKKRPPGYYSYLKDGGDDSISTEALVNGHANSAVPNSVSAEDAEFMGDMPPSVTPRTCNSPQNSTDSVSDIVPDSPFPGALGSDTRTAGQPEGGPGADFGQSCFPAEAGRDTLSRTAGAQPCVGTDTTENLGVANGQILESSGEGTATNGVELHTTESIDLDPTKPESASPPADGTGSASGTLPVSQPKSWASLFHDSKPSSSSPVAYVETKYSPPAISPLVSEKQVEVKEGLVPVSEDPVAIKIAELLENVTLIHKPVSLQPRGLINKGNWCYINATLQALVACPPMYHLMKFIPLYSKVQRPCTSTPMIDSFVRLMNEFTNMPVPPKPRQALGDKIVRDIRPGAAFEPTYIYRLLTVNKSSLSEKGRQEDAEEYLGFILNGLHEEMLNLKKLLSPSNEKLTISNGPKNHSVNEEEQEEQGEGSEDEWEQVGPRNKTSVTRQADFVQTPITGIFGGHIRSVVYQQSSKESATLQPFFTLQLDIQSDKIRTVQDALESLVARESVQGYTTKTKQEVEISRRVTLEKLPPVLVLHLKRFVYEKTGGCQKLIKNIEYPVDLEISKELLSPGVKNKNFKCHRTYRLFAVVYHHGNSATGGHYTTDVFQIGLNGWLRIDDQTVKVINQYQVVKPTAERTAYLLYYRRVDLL
USP16, sequence (Q9Y5T5 whole entry, looked up): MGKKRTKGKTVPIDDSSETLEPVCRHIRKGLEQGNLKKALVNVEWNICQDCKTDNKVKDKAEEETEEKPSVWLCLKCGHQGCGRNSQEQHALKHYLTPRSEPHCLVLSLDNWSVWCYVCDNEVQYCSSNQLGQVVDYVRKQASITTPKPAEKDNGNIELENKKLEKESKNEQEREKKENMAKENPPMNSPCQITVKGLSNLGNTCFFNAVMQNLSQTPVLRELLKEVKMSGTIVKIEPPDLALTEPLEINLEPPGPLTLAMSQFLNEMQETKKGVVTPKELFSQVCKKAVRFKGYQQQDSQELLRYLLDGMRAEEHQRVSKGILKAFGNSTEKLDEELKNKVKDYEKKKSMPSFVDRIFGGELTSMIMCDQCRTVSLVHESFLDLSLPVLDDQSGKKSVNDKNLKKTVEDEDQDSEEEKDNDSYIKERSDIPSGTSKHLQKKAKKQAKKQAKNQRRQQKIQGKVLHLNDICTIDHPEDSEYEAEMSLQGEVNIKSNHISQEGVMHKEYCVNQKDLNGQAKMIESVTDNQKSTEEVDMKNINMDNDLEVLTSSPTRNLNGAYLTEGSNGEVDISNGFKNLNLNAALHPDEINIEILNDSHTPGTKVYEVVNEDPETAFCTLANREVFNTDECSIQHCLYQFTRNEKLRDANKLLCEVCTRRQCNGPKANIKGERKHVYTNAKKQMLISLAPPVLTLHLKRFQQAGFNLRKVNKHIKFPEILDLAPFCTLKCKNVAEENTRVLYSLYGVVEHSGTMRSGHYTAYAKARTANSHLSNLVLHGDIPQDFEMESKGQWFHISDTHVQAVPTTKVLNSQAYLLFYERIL

Cc1ccc(N2CCC(NC(=O)CCl)C2=O)cc1 (stereo not given)
active: UCHL1 -1.67
inactive: OTUD6B 0.0252 | OTUD7B -0.741 | PRPF8 -0.0776 | PSMD7 0.0257 | UCHL3 0.299 | UCHL5 -0.0673 | USP10 -0.174 | USP15 0.106 | USP16 -0.702
